KDM5B inh – inhibitors of human KDM5B histone demethylase. Q9UGL1. KDM5B demethylase, FDH-coupled NADH fluorescence (FDH is formaldehyde dehydrogenase). Potency, µM (titrated, usually from 57.7 µM), actives largely listed as inhibitors. 220,000 tested, 2.6% active; active means well fitted inhibition curve with a large enough effect; further: 0% is about no effect; nearly all actives have a fitted effect of over 70% in size
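Inhibition is measured as reduced NADH fluorescence generation from FDH coupling to formaldehyde release. Truncated KDM5BΔAP at 200 nM final acts on H3K4me3 peptide (12.5 µM in substrate mix) in pH 7.5 HEPES buffer with Tween-20, 30 min, room temperature.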
* marks the source's active call; other numbers are inactive results. The full list was thinned out, with hits kept by preference. Potency means the concentration at half of the fitted maximal effect.

`O=C(c1cccs1)N1CCCn2cc(-c3ccccc3F)nc21` gave KDM5B inh inactive.
For O=C1NC2(CCN(C(=O)c3ccc(C(F)(F)F)cc3)CC2)COc2ccccc21 the results were KDM5B inh inactive.
Screening O=C(c1ccccc1F)N1CCn2c(nnc2C2CCCNC2)C1 (configuration not stated) returned KDM5B inh inactive.
`COc1ccc2c(c1)OCC(CNC(=O)c1ccc(N3CCN(C)CC3)cc1)C2` (configuration not stated) gave KDM5B inh inactive.
CN1CCN(CN2C(=O)C(O)(CC(=O)c3ccc(Br)s3)c3ccccc32)CC1 (configuration not stated) was read as KDM5B inh inactive.
For COc1ccc(-c2nc(N3CCOCC3)cc3c2CN(Cc2cnn(C)c2)C3=O)cc1OC the results were KDM5B inh inactive.
`Cc1cccc(-c2ocnc2C(=O)NCC(C)c2ccccc2)c1` (configuration not stated) gave KDM5B inh inactive.
Screening CCCOc1ccccc1C(=O)N(Cc1ccc(C)cc1)C1CCS(=O)(=O)C1 (configuration not stated) returned KDM5B inh inactive.
`O=C(NC1CC1)c1cccn2nccc12` gave KDM5B inh 35.5µM*.
For CCCCN1C(=O)C2(/C(=C(\O)c3ccc(OC)cc3)C(=O)C(=O)N2CCOC)c2ccccc21 (configuration not stated) the results were KDM5B inh inactive.
Screening Cn1cnc2ccc(-c3ccncc3)nc2c1=O returned KDM5B inh inactive.
For Cc1ccc(-c2ccc3nnc(CNC(=O)c4cccc(C#N)c4)n3n2)cc1 the results were KDM5B inh 11.2µM*.
CNc1c(NC(=O)Cc2cccs2)c(=O)oc2ccccc12 was read as KDM5B inh inactive.
Screening CCCCn1c(=O)n(CC(=O)NC(C)C(C)C)c(=O)c2c1ncn2Cc1ccco1 (configuration not stated) returned KDM5B inh inactive.
COc1cc(OC)cc(-c2onc(C)c2C(=O)NCCCOC(C)C)c1 was read as KDM5B inh inactive.
`O=C(CCC1CCCC1)Nc1nc(-c2ccc(F)cc2)cs1` gave KDM5B inh inactive.
`O=C(NCc1ccccn1)c1ccc2ccccc2c1` gave KDM5B inh inactive.
For COc1ccc(OC)c(CN2CCC(C(O)(c3ccccc3)c3ccccc3)CC2)c1 the results were KDM5B inh inactive.
CCn1c(CO)nnc1C1CC(NC(=O)c2[nH]c3ccc(OC)cc3c2C)C1 (configuration not stated) was read as KDM5B inh 28.2µM*.
Cn1cc(-c2ccnc(N3CCOCC3)c2)c2nc(COc3ccc(Cl)cc3)cn2c1=O was read as KDM5B inh inactive.
`CC(C)c1nnc(NC(=O)c2cc(=O)c3ccccc3o2)s1` gave KDM5B inh inactive.
Screening CCOC(=O)N1CCN(C(=O)c2cc3occc3n2Cc2ccccc2)CC1 returned KDM5B inh inactive.
For CCNc1c(NC(=O)c2cc(Cl)ccc2OC)c(=O)oc2ccccc12 the results were KDM5B inh inactive.
`COc1ccc(OC)c(CC(=O)N2CCC3(CC2)OCCCC3O)c1` (configuration not stated) gave KDM5B inh inactive.
Screening CCOc1ccc2cc(-c3csc(Nc4ccc(F)cc4)n3)c(=O)oc2c1 returned KDM5B inh inactive.
Cc1cc(C)cc(NCc2ccccc2CO)c1 was read as KDM5B inh inactive.
Cn1ccnc1C(NC(=O)c1nn(C)c(=O)c2ccccc12)c1ccc(Cl)cc1 (configuration not stated) was read as KDM5B inh inactive.
For CNc1cc(C)nc(N2CC[C@H](N3CCOCC3)[C@H](CCC(=O)O)C2)n1 the results were KDM5B inh inactive.
For Cc1cccc(CNCc2ccccc2OCC(O)CN2CCSCC2)c1 (configuration not stated) the results were KDM5B inh inactive.
Screening CC(C)CCN1C[C@@H]2[C@H](C1)N(CCOc1ccccc1)C(=O)C(C)(C)[S+]2(=O)[O-] returned KDM5B inh inactive.
For Cc1ccc(-c2ncc(NC(=O)c3cccs3)cn2)cc1 the results were KDM5B inh 31.6µM*.
`CC1(C)CC(=O)C2=C(C1)Nc1c(c(=O)[nH]c(=O)n1Cc1ccccc1)C2c1ccc2c(c1)OCO2` (configuration not stated) gave KDM5B inh inactive.
For N#Cc1c(N2CCN(CC(=O)Nc3ccc(Cl)cc3)CC2)nc(-c2ccco2)c2c1CCC2 the results were KDM5B inh inactive.
For COc1ccc(CC(=O)Nc2ccc3n(c2=O)C[C@H]2C[C@@H]3CN(C(=O)Nc3ccc(OC)cc3)C2)cc1 the results were KDM5B inh inactive.
Cc1ccc(-c2cc(N3CCCN(C(=O)c4ccccn4)CC3)n[nH]2)cc1C was read as KDM5B inh inactive.
For COc1ccc(-c2[nH]nc3ncc(-c4ccc(F)cc4OC)nc23)c(C)c1 the results were KDM5B inh 7.94µM*.
`CS(=O)(=O)/C(=C\c1cccc(Cl)c1)C(=O)c1ccccc1` gave KDM5B inh inactive.
`C#CCN(Cc1ccc(C)cc1)C(=O)C1CCCN(C(=O)CC)C1` (configuration not stated) gave KDM5B inh inactive.
`Cc1ccc(C(=O)Nc2ccc3oc(-c4ccc(F)cc4)nc3c2)cc1[N+](=O)[O-]` gave KDM5B inh inactive.
O=C(Nc1nc2ccccc2s1)c1ccc2c(c1)OCCN(CCC(F)(F)F)C2 was read as KDM5B inh 31.6µM*.
CC(NC(=S)NCCc1ccccc1)c1ccc(C(C)(C)C)cc1 (configuration not stated) was read as KDM5B inh inactive.
COCCNC(=O)c1coc(COc2ccc3c(c2)C(c2ccc(F)cc2)N(C(=O)C(C)C)CC3)n1 (configuration not stated) was read as KDM5B inh inactive.

Screens as filed in PubChem BioAssay.
